An excerpt weighted towards active compounds, which were near 5.5% of everything screened.
RORg inh: blocks mouse ROR gamma transcriptional activity; P51450; Drosophila S2 Gal4-RORgamma UAS-luciferase reporter, 20 h; Potency, µM (doses to about 53.6 µM), for inactives: at the top dose activity change, negative = inhibition, most hits filed as inhibitors; 5.4% of 310,000 active; AID 2551; further: potency means the concentration at half of the fitted maximal effect; on the % scale 0 is the no-effect control and ±100 the full control effect; nearly all actives have a fitted effect of over 60% in size
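Stably transfected Drosophila Schneider cells are the test system, with ROR gamma fused to Gal4 and luciferase under UAS control; luminescence is read after 20 hr of 700 uM copper sulfate induction at ambient temperature.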
Gal4-VP16 FLuc: Gal4-VP16 reporter inhibition counter-screen | Drosophila S2 Gal4-VP16 UAS-luciferase, luminescence, 20 h | Potency, µM (top dose mostly 53.6 µM), without a hit: at the top dose activity, negative = inhibition, most hits filed as inhibitors | 3.5% of 310,000 active | AID 2546;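 further: Gal4-VP16 expression switched on by copper sulfate through the metallothionein promoter; potency means the concentration at half of the fitted maximal effect; on the % scale 0 is the no-effect control and ±100 the full control effect; nearly all actives have a fitted effect of over 50% in size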
Six1-Eya2 blk: inhibitors of human Six1/Eya2 interaction | Q15475+O00167 | AlphaScreen GST-Six1/His-Eya2 binding, biochemical; active compounds read low | activity change, % (concentration not given with the values) | 0.56% of 360,000 active | AID 651725; in the data active means activity change below about -65%; inconclusive means mostly about -30% to -63%; further: on the % scale 0 is the no-effect control and ±100 the full control effect
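Six1/Eya2 binding was read as AlphaScreen signal after compounds were pinned into GST-Six1 plus His-tagged Eya2 (5X stock 250/500 nM) in pH 8.0 Tris/NaCl/TCEP buffer, beads added, then incubated 1 h, 37 C, dark.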
MBNL1-CUG inh: MBNL1-poly(CUG) RNA binding inhibition; 0.036% of 280,000 active; AID 2675; TR-FRET MBNL1-His/biotin-(CUG)12 binding, 665/545 ratio; Potency, µM (top dose mostly 57.5 µM), for the others: at the highest dose activity change, negative = inhibition, actives largely listed as inhibitors; active means well fitted inhibition curve with a large enough effect in the signal ratio, with a control signal flat, not every such curve was filed as active; inconclusive means small, poorly fitted or top-dose-only effect, or effect the other way, or a change in a side signal; inactive means no such curve, though single readings can be large or run the other way; the % refers to the signal ratio; further: potency means the concentration at half of the fitted maximal effect; on the % scale 0 is the no-effect control and ±100 the full control effect
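His-tagged MBNL1 binding to biotinylated (CUG)12 RNA was measured by TR-FRET using terbium anti-His antibody (0.055 ng/ul final) and streptavidin-XL665 (5 nM final). Compounds were titrated 92 nM to 58 uM; 60 min at room temperature.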
CBFb RUNX1 block: CBF-beta/RUNX1 interaction disruption; Q01196+Q13951; AlphaScreen CBFb-His/RUNX1-biotin binding, biochemical; Potency, µM (doses to about 59.8 µM), inactives show top-dose activity, negative = inhibition, hits mostly inhibitors; 230,000 tested, under 10 active; AID 1477; further: % of control where 0% means no effect
Target sequence (Q01196 whole entry, looked up): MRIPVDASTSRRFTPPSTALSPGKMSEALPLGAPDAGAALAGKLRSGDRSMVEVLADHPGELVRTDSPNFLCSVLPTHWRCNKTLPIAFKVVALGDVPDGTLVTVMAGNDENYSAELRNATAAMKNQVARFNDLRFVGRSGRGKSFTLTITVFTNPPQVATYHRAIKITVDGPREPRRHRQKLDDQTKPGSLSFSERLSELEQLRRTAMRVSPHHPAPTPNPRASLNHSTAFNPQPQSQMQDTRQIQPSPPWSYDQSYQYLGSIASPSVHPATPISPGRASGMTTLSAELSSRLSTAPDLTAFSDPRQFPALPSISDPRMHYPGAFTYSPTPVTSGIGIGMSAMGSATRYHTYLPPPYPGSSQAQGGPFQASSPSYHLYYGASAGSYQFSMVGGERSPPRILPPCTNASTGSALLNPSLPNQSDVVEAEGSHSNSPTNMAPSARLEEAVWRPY
Target sequence (Q13951 whole entry, looked up): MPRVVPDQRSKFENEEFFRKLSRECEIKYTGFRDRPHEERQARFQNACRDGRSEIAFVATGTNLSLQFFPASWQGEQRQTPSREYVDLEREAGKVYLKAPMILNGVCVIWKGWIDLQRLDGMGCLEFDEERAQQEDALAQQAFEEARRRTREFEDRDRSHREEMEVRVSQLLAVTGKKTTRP
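Proteins preincubated together for 20 min at RT before compound addition; 15 min later, nickel and streptavidin beads were added and left 90 min prior to AlphaScreen measurement.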
CtBP-E1A blk: blocks the CtBP interaction with E1A; 0.49% of 340,000 active; AID 651724; activity change, % (no concentration beside the values); AlphaScreen GST-E1A/His-CtBP binding, 1536-well; active compounds read low; in the data active means activity change below about -65%; inconclusive means mostly about -30% to -63%; further: on the % scale 0 is the no-effect control and ±100 the full control effect
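AlphaScreen with 125 nM GST-E1A and 125 nM His-CtBP (5X stocks) in Tris pH 8.0, 300 mM NaCl, BSA, Tween 20, TCEP. Compounds preincubated 2 h at 37 deg C, then glutathione donor/nickel acceptor beads added for 1 h at 37 deg C in dark.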
Numbers without * were called inactive; ? = inconclusive; . = no result given; ! = a repeat was not active; [ ] = remark or other dose. Unless noted, the call rests on the fitted dose curve; in most records, active means well fitted curve in the direction sought with a large enough effect; inconclusive means small, poorly fitted or top-dose-only effect, or another doubt; inactive means no such curve, though single readings can be large; an effect the other way counts as inactive or inconclusive.

SMILES	RORg inh	Gal4-VP16 FLuc	Six1-Eya2 blk	MBNL1-CUG inh	CBFb RUNX1 block	CtBP-E1A blk
O=C(NC1CCCCC1)N1CCN(c2ccccc2Cl)CC1	1%	0%	22	4%	.	3
COCC(=O)N1CCC[C@@]2(CCN(Cc3cc(C(F)(F)F)cc(C(F)(F)F)c3)C2)C1	-24%	7%	.	.	.	.
CCCOc1ccc(/C=N/NC(=O)c2ccc(Cn3cc([N+](=O)[O-])cn3)o2)cc1	-1%	-3%	4	-4%	1%	1
COC(=O)c1ccc(NC(=O)C2CC3CCC2C3)cc1 (centres undefined)	.	.	10	.	.	6
O=c1c(C=NCCN2CCNCC2)c(-c2ccccc2)[nH]n1-c1ccc([N+](=O)[O-])cc1	-15%	25%	.	15%	8%	.
O=C(NNc1cc(N2CCOCC2)nc(N2CCOCC2)n1)c1ccc(Cl)c(Cl)c1	14µM*	?	-5	0%	6%	5
CCOC(=O)c1c(N2C(=O)C3C4C=CC(O4)C3C2=O)sc2c1CCCC2 (centres undefined)	?	18µM*	-3	5%	-1%	-3
COC(=O)[C@H]1Cc2c([nH]c3ccccc23)CN1C(=O)COc1ccc2c(C)cc(=O)oc2c1	16%	-14%	.	.	-12%	.
O=C(COc1ccc(Cl)cc1Cl)Nc1nnc(C2=COCCO2)o1	3.2µM*	4.5µM*	?	-4%	?	?
COc1ccc2c(c1)CCC/C2=N/OC(=O)c1ccccc1OC	4%	2%	16	.	-8%	.
COc1cc(-c2n[nH]c(=S)n2-c2ccc(C)cc2)cc(OC)c1OC	15%	0%	0	0%	2%	2
S=c1[nH]c(-c2ccccc2)cn1/N=C/c1ccccc1Br	1µM*	?	-8	0%	-19%	22
S=C(NCc1ccccc1)Nc1ccncc1	-11%	14µM*	-1	-11%	.	2
COc1cc(/C=C(\C#N)C(N)=O)ccc1OS(=O)(=O)c1ccc(C)cc1	-10%	?	3	-7%	11%	-22
CN(Cc1ccccc1)C(=O)c1ccc(Nc2nc(C(N)Cc3ccccc3)cs2)nc1 (centres undefined)	.	.	-24	.	.	?
CCC1=NN(C(=O)c2ccccc2O)C(O)(c2ccccc2)C1 (centres undefined)	5µM*	7.9µM*	-17	-4%	.	-7
CCOc1ccccc1NS(=O)(=O)c1cc2c3c(c1)CC(=O)N3CCC2	9%	-1%	1	-3%	.	-3
CCOC(=O)c1c(C)oc2c1c(C(c1ccccc1)N1CCOCC1)c(O)c1ccccc12 (centres undefined)	?	10µM*	-5	-2%	-7%	-3
CC(C)NC(=S)NC(=O)/C=C/c1cccc2ccccc12	1.4µM*	4.5µM*	13	5%	1%	3
Cc1oc(/C=N/NC(=O)CC2(C)OCCO2)cc1Br	2%	3%	0	?	7%	-9
CCc1c(C)sc(NC(=S)N2CC(C)OC(C)C2)c1C(=O)OC (centres undefined)	7.1µM*	-16%	0	12%	0%	.
CCC1(CC)Cc2ccccc2-c2nc(CN(C)C)[nH]c(=O)c21	6.3µM*	7.1µM*	6	-3%	.	-21
Cc1nnc(N/N=C\c2ccc(-c3ccccc3[N+](=O)[O-])o2)n1N	?	?	?	?	-2%	-1
O=C1CC(C(=O)Nc2ccccc2)S/C(=N\NC(=O)c2ccccc2Cl)N1 (centres undefined)	3.2µM*	5µM*	-9	-1%	-3%	.
Cc1cccc(C)c1OCC(=O)NNC(=S)NC(=O)C1CC1	18µM*	?	-9	2%	.	-5
Cc1ccc(NC(=S)NC(=O)C2CC2)c(C)c1	5µM*	7.1µM*	0	-5%	.	3
CCC(NC(=S)NCc1ccc(F)cc1)c1ccccc1 (centres undefined)	3.5µM*	3.2µM*	-4	-3%	.	-12

Assay outcomes deposited in PubChem BioAssay by National Center for Advancing Translational Sciences (NCATS).
